Bioassay records from PubChem BioAssay.
BioA inh = inhibitors of Mycobacterium tuberculosis BioA enzyme; 360,000 compounds, 0.096% hits; AID 602481; inhibition, % at 9.99 µM; purified M. tuberculosis BioA enzyme, plate reader; in the data active = inhibition above about 40%; inconclusive = no clear call, values can overlap the other calls
BJeLR viability = kills HRASV12-expressing BJeLR cells; BJeLR (HRASV12) viability, CellTiter-Glo ATP luminescence, 48 h; inhibition, % (test concentration not listed); 300,000 compounds, 0.17% hits; AID 1554; in the data active = inhibition above about 50%; inconclusive = no clear call, values can overlap the other calls
Mtb bLac sens = beta-lactam sensitization of Mtb H37Rv; M. tuberculosis H37Rv growth with meropenem, percent inhibition; inhibition, % at 25 µM; 330,000 compounds, 0.27% hits;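 also: growth measured after seven days incubation then overnight dye step; 0% = bacteria only wells and 100% = bacteria with antibiotic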
Yp Topo-I inh = inhibitors of Yersinia pestis topoisomerase I; Y. pestis Topo-I cleavage product accumulation, plate reader; activity, % at 10 µM; 360,000 compounds, 0.064% hits; AID 504884; in the data active = activity above about 50%, passing the limit was not always enough; inconclusive = no clear call, values can overlap the other calls
CCHF vOTU inh = blocks the CCHF virus ovarian tumor domain protease | inhibition, % at 11.5 µM | 370,000 compounds, 0.55% hits | CCHFV vOTU protease, Pep-AMC fluorescence; in the data active = inhibition above about 30%; also: 0% = vehicle wells with enzyme and 100% = no enzyme wells
RecA intein inh = Mtb RecA intein splicing inhibition | P9WHJ3 | cell-free RecA intein splicing, fluorescence | inhibition, % (no concentration beside the values) | 290,000 compounds, 0.75% hits | AID 2221; in the data active = inhibition above about 30%; inconclusive = no clear call, values can overlap the other calls;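 also: 0% = vehicle wells and 100% = reference inhibitor control wells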
GFP chromophore = counter-screen GFP chromophore formation inhibition; shares compounds with RecA intein inh; 2,100 compounds, 83% hits; EC50, µM; AID 434968; cell-free GFP chromophore formation, fluorescence
The depositor's hits bear a star; ? = inconclusive; nt = no result shown. Compounds with a hit are over-represented: about 1.1% of the library has one in this group of screens. Unless noted, no rule for the calls is given here.

SMILES	BioA inh	BJeLR viability	Mtb bLac sens	Yp Topo-I inh	CCHF vOTU inh	RecA intein inh	GFP chromophore
CCCCCCN1C[C@H](n2cc(-c3ccc(F)cc3)nn2)[C@@H](O)C[C@@H]1c1ccccc1	-2	nt	nt	5	19	nt	nt
CN1CCN(C2=C(Cl)C(=O)N(c3ccc(Cl)cc3)C2=O)CC1	0	5	49	7	nt	33*	0.16*
Oc1cccc2cnccc12	-2	-10	-1	4	-4	-8	nt
Cc1oc(-c2ccccc2Cl)nc1CN(C)C(C)c1ccon1 (stereo unspecified)	nt	1	4	4	6	1	nt
C[C@H](CO)N1C[C@H](C)[C@@H](CN(C)C(=O)C2CCC2)Oc2ncc(-c3cccc(C#N)c3)cc2C1=O	-2	nt	nt	nt	nt	nt	nt
N#Cc1c(N)nc(SCc2ccncc2)c(C#N)c1-c1cccs1	-2	10	7	-2	-2	-4	nt
Cc1ccc(N2C(=O)C(Cl)=C(N3CCN(C)CC3)C2=O)c(C)c1	3	-10	96	4	-4	81*	6.4*
ONc1cccnc1-n1nc(C(F)(F)F)cc1C(F)(F)F	nt	6	2	nt	nt	82*	>38
CCc1cc(C(=O)c2ccc(C)cc2)c(NC(=O)CCl)s1	nt	-5	97	31	10	74*	14*
CN(C)CCCNC(=O)C[C@H]1C=C[C@H](NC(=O)c2ccccc2F)[C@@H](CO)O1	1	nt	nt	nt	nt	nt	nt
COc1ccc(OC2C(=O)N(Cc3ccc(F)cc3)C2c2cc(OC)c(OC)c(OC)c2)cc1 (stereo unspecified)	nt	-2	-2	-3	-5	-3	nt
O=c1[nH]c(/C=C/c2cccnc2)c([N+](=O)[O-])c(=O)[nH]1	nt	-5	1	-8	2	41*	>38
CCOC(=O)c1c(NCC2CCCO2)c2ccccc2[nH]c1=O (stereo unspecified)	nt	4	6	-2	-8	-3	nt
CCc1ccc(OCC(=O)N/N=C2\CC(=O)c3ccccc32)cc1	-2	1	-13	22	nt	53*	8.8*
Cc1nc2ccccc2c2c1C(=O)N(C)C2=O	-3	-1	0	-5	-12	58*	18*
C[C@@H]1CN([C@H](C)CO)C(=O)Cc2cc(NC(=O)CCC(F)(F)F)ccc2O[C@H]1CN(C)C(=O)Nc1cccc2ccccc12	-1	nt	nt	nt	nt	nt	nt
O=C(CCl)N(c1ccc(Cl)cc1)c1c[nH]c2ccccc12	8	17	99	3	6	40*	2.2*
COc1ccc(S(=O)(=O)Nc2ccc3c(c2)C(=O)N([C@H](C)CO)C[C@@H](C)[C@@H](CN(C)Cc2ccc(C(=O)Nc4ccccc4N)cc2)O3)cc1	-3	nt	nt	nt	nt	nt	nt
C[C@@H]1CN([C@@H](C)CO)S(=O)(=O)c2ccc(Br)cc2O[C@H]1CN(C)Cc1cccnc1	5	nt	nt	nt	nt	nt	nt
CN(C)CC(=O)N[C@H]1CC[C@H](CCn2cc(CN(C)C)nn2)O[C@@H]1CO	3	nt	nt	nt	nt	nt	nt
O=C(c1cccc(C(F)(F)F)c1)C1CCCN(Cc2ncc[nH]2)C1 (stereo unspecified)	-2	-6	-1	-2	-10	38*	>38
CC(C)(C)NC(=O)C(c1cccs1)N(CC1CCCO1)C(=O)c1ccc(-c2ccccc2)[nH]1 (stereo unspecified)	0	-15	-10	21	21	33*	>38
CCCC(=Nc1ccccc1)C1=C(O)C(C(=O)OC)C(C)(C)CC1=O (stereo unspecified)	0	3	-1	5	-12	1	nt
COCC(=O)N1C[C@@H](C)[C@H](OC)CN(C)C(=O)c2ccc(NS(C)(=O)=O)cc2OC[C@@H]1C	1	nt	nt	nt	nt	nt	nt
COc1ccc(NC(=O)CSc2ccccc2)cc1S(=O)(=O)N1CCOCC1	-2	2	1	6	11	1	nt
SMILES	BioA inh	BJeLR viability	Mtb bLac sens	Yp Topo-I inh	CCHF vOTU inh	RecA intein inh	GFP chromophore
O=C(Nc1ccc2c(c1)[C@H]1C[C@H](CC(=O)N3CCOCC3)O[C@H](CO)[C@H]1O2)C1CCC1	0	nt	nt	nt	nt	nt	nt
COC(=O)c1ccc(C(c2c(C)[nH][nH]c2=O)c2c(C)[nH][nH]c2=O)cc1	1	15	5	1	-6	95*	1.4*
COc1ccc(NC(=O)N[C@H]2CC[C@H](CCNC(=O)c3ccccc3F)O[C@H]2CO)cc1	-1	nt	nt	nt	nt	nt	nt
COc1ccc([N+](=O)[O-])cc1NS(=O)(=O)c1ccc(C)cc1	0	4	-3	3	-1	0	nt
Cc1[nH][nH]c(=O)c1C(c1ccc(F)cc1)c1c(C)[nH][nH]c1=O	0	-7	10	5	-7	98*	0.62*
CCOC(=O)c1c(NC(=S)N2CCCCC2)sc2c1CCN(C(=O)OCC)C2	-1	-6	80	-4	-11	33*	25*
C/C(CC(=O)NCc1ccco1)=N\NC(=O)c1ccc(Cl)cc1Cl	nt	-5	2	1	11	2	nt
COC(=O)C1=C(C)NC(=S)NC1c1ccc(OC(=O)c2ccco2)cc1 (stereo unspecified)	nt	3	-7	?	-3	31*	>38
Cc1[nH]n(-c2ccccc2)c(=O)c1C(C[N+](=O)[O-])c1ccc(F)cc1 (stereo unspecified)	nt	6	98	-6	-5	76*	22*
O=C1/C(=C\c2cc([N+](=O)[O-])ccc2O)SC(=S)N1Cc1ccc(Cl)cc1	-11	18	24	-27	-2	52*	35*
O=C(NCC[C@@H]1CC[C@@H](NC(=O)C2CC2)[C@H](CO)O1)c1ccc(F)cc1	1	nt	nt	nt	nt	nt	nt
C[C@H](CO)N1C[C@H](C)[C@@H](CN(C)C(=O)Nc2cccc3ccccc23)Oc2ccc(NC(=O)C3CCCCC3)cc2C1=O	-1	nt	nt	nt	nt	nt	nt
C[C@@H]1CN([C@@H](C)CO)S(=O)(=O)c2ccc(-c3ccccc3)cc2O[C@@H]1CN(C)S(C)(=O)=O	0	nt	nt	nt	nt	nt	nt
Cc1ccc2c(c1)N(C(=O)CSc1nncn1C)C(C)(C)c1ssc(=S)c1-2	3	1	-1	34	26	39*	14*
C[C@H]1CN([C@@H](C)CO)C(=O)Cc2cc(NS(=O)(=O)c3ccccc3)ccc2O[C@H]1CN(C)S(=O)(=O)c1cn(C)cn1	-5	nt	nt	nt	nt	nt	nt
CCCOC(=O)c1ccc(NC(=O)Oc2ccccc2)cc1	nt	-10	-2	12	6	3	nt
COc1ccc(-c2oc(NC(=O)CSc3ncn[nH]3)c(C#N)c2-c2ccc(OC)cc2)cc1	nt	-10	-3	9	nt	18	nt
O=C(CSc1nnc(-c2ccccc2O)o1)Oc1ccc(Br)cc1	-1	3	-2	3	-10	3	nt
c1ccc(-c2nc(N3CCCCCC3)c3ccccc3n2)nc1	1	49	81	18	7	32*	>38
